Experimental data: PubChem BioAssay

Assay: Her2 expression decrease, cell viability multiplex – SKBR3 breast tumor cells, AlphaScreen, ATP viability, primary screen (AID 461);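 note: percent of carrier control wells set as 100% viability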
Settings: SKBR3 Her2 protein level, 18-24 h, measured here: SKBR3 viability, ATP luminescence, at 10 µM

Structure (SMILES) | viability [%]
O=S(=O)(Nc1ccc(Cc2ccncc2)cc1)N1CCCC1 | 88
CCn1c(=O)cc(OCC(=O)NCCCN2CC(C)CC(C)C2)c2ccccc21 (stereo not given) | 101
Nn1c(SCC(=O)Nc2ccc3c(c2)OCO3)nnc1C1CC1 | 102
CCOP(=O)(c1ccc(N(C)C)cc1)C(O)c1ccccc1OC (stereo not given) | 86
COc1ccc(C(=O)N2CCSC2=S)cc1OC | 97.5
O=c1c2nnn(Cc3ccccc3)c2ncn1-c1ccccc1 | 103
CCOc1ccc(NC(=O)CN(C)S(=O)(=O)c2cccs2)cc1 | 104
O=c1[nH]c(SCc2cc(=O)n3ccccc3n2)nc2c1CCC2 | 101
Cc1ccc(O)c(NC(=O)COc2cc(C)ccc2C)c1 | 93.5
N#Cc1cc2sc3nnc(-c4ccncc4)n3c2cc1C#N | 112
CCOc1cc(C2c3c(n[nH]c3C)C(=O)N2c2ccc(Br)cc2)ccc1O (stereo not given) | 102
Cc1cc(NC(=O)CSc2ccc(Cl)cc2)no1 | 88.5
CC(C)[C@H](NC(=O)NC1CCCC1)C(=O)O | 103
CCOC(=O)c1[nH]c2ccc(OC)cc2c1NC(=O)CCN1CCC(C)CC1 | 101
CCc1nc(C)c(-c2ccccc2)c(=O)[nH]1 | 102
CN(C)c1ccc(NC(=O)CSCc2nc3c(nnn3Cc3ccc(F)cc3)c(=O)[nH]2)cc1 | 89.5
COc1ccc(C2CC(=O)c3cnc(NC(=O)c4ccccc4OC)nc3C2)c(OC)c1 (stereo not given) | 97.5
Cc1cnc(NC(=O)CSc2nc3ccccc3c(=O)[nH]2)s1 | 89.5
CCCOc1ccc(OCCSc2ncccn2)cc1 | 97
Cc1nnc(C)c2c(C)n(-c3ccc(Br)cc3)c(C)c12 | 110

Structure (SMILES) | viability [%]
COC(=O)c1cc(O)c(OCc2ccccc2)c(O)c1 | 88
O=C(c1ccc(Br)o1)N(c1ccc(Br)cc1)C1C=CS(=O)(=O)C1 (stereo not given) | 89
Cc1nn(-c2ccccc2)c(C)c1C(=O)OCC(=O)c1c(N)n(CC(C)C)c(=O)n(C)c1=O | 104
CC(=O)N1CCc2cc(S(=O)(=O)NC(C(=O)NCc3ccccc3)C(C)C)ccc21 (stereo not given) | 97
N#CC1=C(N)Oc2n[nH]c(-c3cccs3)c2C1c1cccs1 (stereo not given) | 96.5
Cc1cc(C(=O)CN2C(=O)c3ccccc3C2=O)c(C)n1Cc1cccs1 | 122
CCc1nnc(NC(=O)C2CCCN2S(=O)(=O)c2ccc(C)cc2)s1 (stereo not given) | 91.5
COC(=O)C1=C(C)C(c2cccs2)NC(=O)N1C (stereo not given) | 92.5
CCOC(=O)CSc1nnc([C@H](C)NC(=O)OC(C)(C)C)o1 | 104
O=C1CC(N2CCN(c3ccc(Cl)c(Cl)c3)CC2)C(=O)N1 (stereo not given) | 67.5
CCC(C)(C)n1nnnc1C(c1ccncc1)N1CCN(c2cccc(OC)c2)CC1 (stereo not given) | 77.5
COc1cccc(C(=O)OCn2nnc3ccccc3c2=O)c1 | 88
O=C(O)CCc1ccc(-c2ccc(F)cc2)n1CC(=O)O | 94.5
COC(=O)c1ccccc1S(=O)(=O)N(CCCO)Cc1cc2c(C)ccc(C)c2[nH]c1=O | 84.5
COC(=O)c1ccc(-c2ccc(CNCC(O)c3ccccc3)o2)cc1 (stereo not given) | 111
COC(=O)Nc1ccc(S(=O)(=O)N2CCN(c3ccc(F)cc3)CC2)cc1 | 96.5
O=C(Nc1ccc(O)cc1)C1CCCN1S(=O)(=O)c1ccc(F)cc1 (stereo not given) | 97.5
CCc1ccc(C=NC23CN4CN(CN(C4)C2)C3)s1 | 108
Cc1nnc(SCC(=O)N2c3ccccc3CC2C)s1 (stereo not given) | 105
COc1ccccc1S(=O)(=O)n1cc(Cc2ccccc2)c(N)n1 | 96.5
